Data: article PMC5540273 (PLoS ONE, 2017)

Tests used:
Conditions in all cases: concentration: 1 μM, replicates: in singlicate; n = 1
[1] = system: PIK3C2G
[2] = system: PIK3CA
[3] = system: PIK3CB
[4] = system: PIK3CD
[5] = system: PIK3CG
[6] = system: T1, PIK4CB
T1 construct: gene PI4KB

[7] = system: PIKFYVE
[8] = system: PIM1
[9] = system: PIM2
[10] = system: PIM3
[11] = system: PIP5K1A
[12] = system: PIP5K1C
[13] = system: PIP5K2B
[14] = system: T2, PIP5K2C
T2 construct: gene PIP4K2C

[15] = system: T3, PKAC-alpha
T3 construct: gene PRKACA

[16] = system: T4, PKAC-beta
T4 construct: gene PRKACB

[17] = system: PKMYT1
[18] = system: PKN1
[19] = system: PKN2
[20] = system: PLK1
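Further: KINOMEscan kinase panel screen.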

| SMILES | %Inh [1] [%] | %Inh [2] [%] | %Inh [3] [%] | %Inh [4] [%] | %Inh [5] [%] | %Inh [6] [%] | %Inh [7] [%] | %Inh [8] [%] | %Inh [9] [%] | %Inh [10] [%] | %Inh [11] [%] | %Inh [12] [%] | %Inh [13] [%] | %Inh [14] [%] | %Inh [15] [%] | %Inh [16] [%] | %Inh [17] [%] | %Inh [18] [%] | %Inh [19] [%] | %Inh [20] [%] |
| --- | --- | --- | --- | --- | --- | --- | --- | --- | --- | --- | --- | --- | --- | --- | --- | --- | --- | --- | --- | --- |
| CCn1c(-c2nonc2N)nc2c(-c3ccccc3)ncc(OCCCN)c21.O=C(O)C(F)(F)F.O=C(O)C(F)(F)F [GSK260205] | 9 | 0 | 0 | 1 | 0 | 0 | 98.8 | 62 | 2 | 44 | 35 | 87 | 10 | 29 | 97.6 | 97.7 | 0 | 84 | 0 | 0 |
| Cc1ccc(O)cc1Nc1ccnc2cc(-c3ccc(CN4CCCCC4)o3)ccc12 [GW557777] | 16 | 0 | 0 | 0 | 0 | 0 | 0 | 0 | 2 | 7 | 0 | 0 | 0 | 0 | 5 | 0 | 0 | 0 | 0 | 0 |
| CSc1ccc(NC2=C(c3ccc(Cl)cc3)C(=O)NC2=O)cc1 [SB-317658] | 15 | 0 | 24 | 54 | 0 | 27 | 0 | 1 | 0 | 12 | 0 | 0 | 43 | 0 | 16 | 16 | 10 | 7 | 9 | 4 |
| Nc1ncc(-c2cn[nH]c2)c2scc(-c3ccc4c(c3)CCN4C(=O)Cc3ccccc3)c12 [GSK2593067] | 0 | 0 | 0 | 5 | 0 | 25 | 0 | 0 | 0 | 0 | 0 | 30 | 0 | 0 | 20 | 19 | 0 | 12 | 9 | 0 |
| COc1cc(Nc2ccnc3cc(-c4ccncc4)ccc23)cc(OC)c1OC.Cl [GW494610] | 0 | 0 | 0 | 0 | 0 | 0 | 0 | 11 | 0 | 0 | 0 | 36 | 8 | 27 | 0 | 2 | 0 | 0 | 7 | 0 |
| COC(=O)Nc1nc2ccc(Oc3ccc(CC(=O)Nc4cc(C(F)(F)F)ccc4F)cc3)cc2[nH]1 [GW680903] | 0 | 0 | 0 | 0 | 0 | 0 | 5 | 19 | 0 | 0 | 7 | 37 | 2 | 31 | 0 | 0 | 0 | 0 | 0 | 0 |
| Cl.O=C(Nc1ccc(Oc2ccc3[nH]c(NC(=O)c4ccco4)nc3c2)cc1)Nc1cc(C(F)(F)F)ccc1F [GW683134] | 0 | 100 | 0 | 8 | 99.9 | 18 | 0 | 0 | 0 | 0 | 0 | 10 | 0 | 0 | 0 | 8 | 0 | 7 | 0 | 0 |
| COc1ccc(C2=C(Nc3cccc(O)c3)C(=O)NC2=O)cc1 [SB-390766] | 0 | 0 | 0 | 2 | 0 | 9 | 0 | 9 | 0 | 0 | 4 | 82 | 0 | 10 | 0 | 0 | 13 | 0 | 38 | 95.9 |
| Cc1ccc(O)cc1Nc1ccnc2ccc(C(C)(C)C)cc12 [GW856805] | 39 | 13 | 40 | 56 | 22 | 47 | 18 | 37 | 5 | 18 | 0 | 0 | 0 | 0 | 43 | 0 | 14 | 0 | 14 | 63 |
| CN(C)c1ncnc2nc[nH]c12 [SKF-31736] | 0 | 13 | 0 | 0 | 8 | 1 | 21 | 5 | 0 | 8 | 0 | 0 | 0 | 10 | 0 | 0 | 4 | 0 | 1 | 12 |
| Nc1ncc(-c2ccc3nccc(-c4ccncc4)c3c2)cc1S(=O)(=O)N1CCCCC1 [GSK1693850] | 99.8 | 100 | 96.9 | 100 | 100 | 95.9 | 0 | 8 | 0 | 0 | 0 | 40 | 0 | 62 | 1 | 0 | 0 | 9 | 0 | 76 |
| Cc1ccc(NC(=O)c2ccc(Cl)c(Cl)c2)cc1-c1ccc(C(=O)Nc2ccncc2)cc1 [GSK1398460] | 0 | 3 | 69 | 0 | 0 | 3 | 0 | 0 | 0 | 3 | 0 | 0 | 0 | 0 | 13 | 7 | 31 | 1 | 15 | 0 |
| O=C(Nc1n[nH]c2cc(-c3cccs3)ccc12)C1CC1 [SB-731284] | 1 | 3 | 35 | 0 | 27 | 0 | 9 | 0 | 0 | 0 | 21 | 96.7 | 15 | 35 | 0 | 0 | 0 | 5 | 0 | 64 |
| COc1cc(Nc2nccc(N3CCC(NC(=O)Nc4ccc5c(c4)OCO5)C3)n2)cc(OC)c1OC (stereo not drawn) [GSK1379766] | 0 | 3 | 0 | 50 | 13 | 80 | 10 | 0 | 0 | 0 | 19 | 56 | 0 | 92.3 | 0 | 0 | 0 | 35 | 0 | 2 |
| CCNc1nccc(-c2c(-c3ccc(F)cc3)ncn2C2CCN(C)CC2)n1 | 26 | 0 | 0 | 0 | 10 | 0 | 0 | 6 | 4 | 30 | 0 | 0 | 0 | 0 | 20 | 0 | 0 | 0 | 0 | 0 |
| COc1cccc(-c2nc(-c3ccccc3)[nH]c2-c2ccncc2)c1 [SB-610250] | 0 | 0 | 0 | 0 | 0 | 13 | 63 | 1 | 0 | 0 | 0 | 38 | 39 | 8 | 0 | 0 | 0 | 0 | 0 | 0 |
| CC(C)(C)c1ccc(C(=O)Nc2cn3cc(-n4ccnc4)ccc3n2)cc1 | 32 | 0 | 3 | 0 | 4 | 2 | 5 | 7 | 0 | 0 | 2 | 4 | 0 | 95.3 | 37 | 0 | 0 | 10 | 0 | 0 |
| N#Cc1cnc2cc(-c3cnc(CNCCN4CCOCC4)s3)ccc2c1Nc1ccc(Oc2ccccc2)cc1 [GW664114] | 0 | 0 | 0 | 7 | 0 | 11 | 100 | 11 | 0 | 8 | 25 | 34 | 31 | 41 | 0 | 0 | 0 | 13 | 0 | 0 |
| COc1cccc(C2=C(Nc3cccc(O)c3)C(=O)NC2=O)c1 [SB-390771] | 0 | 0 | 0 | 0 | 0 | 10 | 0 | 26 | 0 | 0 | 0 | 39 | 14 | 38 | 0 | 0 | 9 | 100 | 0 | 0 |
| COC(=O)Nc1nc2cc(Oc3ccc(NC(=O)Nc4cccc(SC)c4)cc3)ccc2[nH]1.Cl [GW697999] | 85 | 0 | 0 | 0 | 0 | 0 | 0 | 12 | 0 | 0 | 56 | 62 | 20 | 40 | 0 | 4 | 0 | 0 | 0 | 0 |
| CN(c1ccc2c(c1)nc(NCc1ccccc1)n2C)c1ccnc(Nc2ccc(CS(C)(=O)=O)cc2)n1.Cl [GW811603] | 0 | 0 | 41 | 0 | 29 | 26 | 50 | 0 | 0 | 0 | 23 | 44 | 0 | 79 | 0 | 0 | 0 | 0 | 0 | 0 |
